# Reference: paper PMC8384837, “Expanding the binding specificity for RNA recognition by a PUF domain”
# Substitutions are numbered along the chain they refer to.
# What was measured:
# Assay in all cases: yeast three-hybrid, YBZ-1, SC-Leu-His + 0.5 mM 3-AT, 4 days
# Conditions in all cases: tags: N-Gal4 AD-HA kept; label: inside an RPR1-promoter hybrid RNA with tandem MS2 sites; ssRNA
# PUM1 PUF domain R8-LYA = PUM1 PUF domain R8-LYA (Homo sapiens, UniProt Q14671 828-1176, N1122L;Q1126A)
# Summary of the method: (§1)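 Repeat regions from input (SC-Leu) and selection (SC-Leu-His + 0.5 mM 3-AT) plates were PCR-amplified and Illumina-sequenced after four days of growth. The cells were strain YBZ-1 with a LexA–MS2 coat fusion and a HIS3 reporter, co-expressing Pumilio-1 PUF domain libraries and matching RNA elements from a centromeric plasmid. The interaction score is the log change in variant frequency from input to selection, taken in log2 with a pseudocount of 1 for absent variants.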
# PUM1 PUF domain R3-VWF = PUM1 PUF domain R3-VWF (Homo sapiens, UniProt Q14671 828-1176, C935V;R936W;Q939F)
# Summary of the method: as §1
# PUM1 PUF domain R3-RAS = PUM1 PUF domain R3-RAS (Homo sapiens, UniProt Q14671 828-1176, C935R;R936A;Q939S)
# Summary of the method: as §1
# PUM1 PUF domain R5-KSL = PUM1 PUF domain R5-KSL (Homo sapiens, UniProt Q14671 828-1176, C1007K;R1008S;Q1011L)
# Summary of the method: as §1
# PUM1 PUF domain R5-PRG = PUM1 PUF domain R5-PRG (Homo sapiens, UniProt Q14671 828-1176, C1007P;Q1011G)
# Summary of the method: as §1
# PUM1 PUF domain R5-RRV = PUM1 PUF domain R5-RRV (Homo sapiens, UniProt Q14671 828-1176, C1007R;Q1011V)
# Summary of the method: as §1
# PUM1 PUF domain R1-RSV = PUM1 PUF domain R1-RSV (Homo sapiens, UniProt Q14671 828-1176, S863R;R864S;Q867V)
# Summary of the method: as §1
# PUM1 PUF domain R1-GLQ = PUM1 PUF domain R1-GLQ (Homo sapiens, UniProt Q14671 828-1176, S863G;R864L)
# Summary of the method: as §1
# PUM1 PUF domain R7-GRR = PUM1 PUF domain R7-GRR (Homo sapiens, UniProt Q14671 828-1176, S1079G;N1080R;E1083R)
# Summary of the method: as §1
# PUM1 PUF domain R5-RHH = PUM1 PUF domain R5-RHH (Homo sapiens, UniProt Q14671 828-1176, C1007R;R1008H;Q1011H)
# Summary of the method: as §1
# PUM1 PUF domain R5-SAP = PUM1 PUF domain R5-SAP (Homo sapiens, UniProt Q14671 828-1176, C1007S;R1008A;Q1011P)
# Summary of the method: as §1
# PUM1 PUF domain R1-KLM = PUM1 PUF domain R1-KLM (Homo sapiens, UniProt Q14671 828-1176, S863K;R864L;Q867M)
# Summary of the method: as §1
# PUM1 PUF domain R5-KPL = PUM1 PUF domain R5-KPL (Homo sapiens, UniProt Q14671 828-1176, C1007K;R1008P;Q1011L)
# Summary of the method: as §1
# PUM1 PUF domain R4-CFP = PUM1 PUF domain R4-CFP (Homo sapiens, UniProt Q14671 828-1176, N971C;H972F;Q975P)
# Summary of the method: as §1
# PUM1 PUF domain R4-LNA = PUM1 PUF domain R4-LNA (Homo sapiens, UniProt Q14671 828-1176, N971L;H972N;Q975A)
# Summary of the method: as §1
# PUM1 PUF domain R3-VHW = PUM1 PUF domain R3-VHW (Homo sapiens, UniProt Q14671 828-1176, C935V;R936H;Q939W)
# Summary of the method: as §1
# PUM1 PUF domain R6-HRK = target: T1, PUM1 PUF domain R6-HRK (Homo sapiens, UniProt Q14671 828-1176, N1043H;Y1044R;Q1047K)
# T1 sequence: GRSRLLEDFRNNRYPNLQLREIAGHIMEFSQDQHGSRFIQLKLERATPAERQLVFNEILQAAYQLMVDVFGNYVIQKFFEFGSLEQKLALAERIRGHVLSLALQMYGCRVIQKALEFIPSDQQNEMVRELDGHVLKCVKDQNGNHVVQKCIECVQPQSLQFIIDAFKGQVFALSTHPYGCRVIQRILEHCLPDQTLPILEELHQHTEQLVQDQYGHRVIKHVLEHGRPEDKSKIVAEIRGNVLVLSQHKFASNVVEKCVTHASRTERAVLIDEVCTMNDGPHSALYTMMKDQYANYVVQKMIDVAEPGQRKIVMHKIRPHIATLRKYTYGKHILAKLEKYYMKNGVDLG
# Summary of the method: as §1
# PUM1 PUF domain R6-FWL = target: T2, PUM1 PUF domain R6-FWL (Homo sapiens, UniProt Q14671 828-1176, N1043F;Y1044W;Q1047L)
# T2 sequence: T1 sequence with H216F, R217W, K220L
# Summary of the method: as §1
# PUM1 PUF domain R3-CRH = PUM1 PUF domain R3-CRH (Homo sapiens, UniProt Q14671 828-1176, Q939H)
# Summary of the method: as §1
# PUM1 PUF domain R7-GSK = PUM1 PUF domain R7-GSK (Homo sapiens, UniProt Q14671 828-1176, S1079G;N1080S;E1083K)
# Summary of the method: as §1
# PUM1 PUF domain R1-KLM, sequence (Q14671 828-1176 S863K/R864L/Q867M): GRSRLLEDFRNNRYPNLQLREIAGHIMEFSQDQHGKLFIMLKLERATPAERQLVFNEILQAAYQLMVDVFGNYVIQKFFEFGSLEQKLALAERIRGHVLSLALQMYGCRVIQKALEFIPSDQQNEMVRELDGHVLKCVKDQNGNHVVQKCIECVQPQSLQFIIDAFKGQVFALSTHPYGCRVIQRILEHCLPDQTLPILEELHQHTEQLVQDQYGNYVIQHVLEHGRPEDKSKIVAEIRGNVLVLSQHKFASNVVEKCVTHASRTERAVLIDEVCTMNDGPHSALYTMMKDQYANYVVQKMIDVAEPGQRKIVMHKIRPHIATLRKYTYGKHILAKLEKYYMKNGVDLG
# PUM1 PUF domain R5-KPL, sequence (Q14671 828-1176 C1007K/R1008P/Q1011L): as the sequence (Q14671 828-1176 S863K/R864L/Q867M) above, with K36S, L37R, M40Q, C180K, R181P, Q184L counted along it
# PUM1 PUF domain R5-RHH, sequence (Q14671 828-1176 C1007R/R1008H/Q1011H): as the sequence (Q14671 828-1176 S863K/R864L/Q867M) above, with K36S, L37R, M40Q, C180R, R181H, Q184H counted along it
# PUM1 PUF domain R3-RAS, sequence (Q14671 828-1176 C935R/R936A/Q939S): as the sequence (Q14671 828-1176 S863K/R864L/Q867M) above, with K36S, L37R, M40Q, C108R, R109A, Q112S counted along it
# PUM1 PUF domain R5-SAP, sequence (Q14671 828-1176 C1007S/R1008A/Q1011P): as the sequence (Q14671 828-1176 S863K/R864L/Q867M) above, with K36S, L37R, M40Q, C180S, R181A, Q184P counted along it
# PUM1 PUF domain R7-GSK, sequence (Q14671 828-1176 S1079G/N1080S/E1083K): as the sequence (Q14671 828-1176 S863K/R864L/Q867M) above, with K36S, L37R, M40Q, S252G, N253S, E256K counted along it
sequence,measurement,setting,value
GGCUAGAACUAGUGGAUCCCCCGGCGCCCGGCGGCUCGAGCCCGGGUAAGCGUAAAUAGUCUGCAUGCCGCCGGGCGCCAUGCCUGCAGGUCGACUCUAGAAAACAUG,binding signal,PUM1 PUF domain R8-LYA,2.77 log2 enrichment (interaction score)
GGCUAGAACUAGUGGAUCCCCCGGCGCCCGGCGGCUCGAGCCCGGGUAAGUGUAAUUAGUCUGCAUGCCGCCGGGCGCCAUGCCUGCAGGUCGACUCUAGAAAACAUG,binding signal,PUM1 PUF domain R3-VWF,2.85 log2 enrichment (interaction score)
same,binding signal,PUM1 PUF domain R3-RAS,3.67 log2 enrichment (interaction score)
GGCUAGAACUAGUGGAUCCCCCGGCGCCCGGCGGCUCGAGCCCGGGUAAGUGUUAAUAGUCUGCAUGCCGCCGGGCGCCAUGCCUGCAGGUCGACUCUAGAAAACAUG,binding signal,PUM1 PUF domain R5-KSL,3.78 log2 enrichment (interaction score)
same,binding signal,PUM1 PUF domain R5-PRG,3.9 log2 enrichment (interaction score)
same,binding signal,PUM1 PUF domain R5-RRV,4.92 log2 enrichment (interaction score)
GGCUAGAACUAGUGGAUCCCCCGGCGCCCGGCGGCUCGAGCCCGGGUAAGUGUAAAUUGUCUGCAUGCCGCCGGGCGCCAUGCCUGCAGGUCGACUCUAGAAAACAUG,binding signal,PUM1 PUF domain R1-RSV,2.17 log2 enrichment (interaction score)
same,binding signal,PUM1 PUF domain R1-GLQ,2.93 log2 enrichment (interaction score)
GGCUAGAACUAGUGGAUCCCCCGGCGCCCGGCGGCUCGAGCCCGGGUAAGUCUAAAUAGUCUGCAUGCCGCCGGGCGCCAUGCCUGCAGGUCGACUCUAGAAAACAUG,binding signal,PUM1 PUF domain R7-GRR,2.81 log2 enrichment (interaction score)
GGCUAGAACUAGUGGAUCCCCCGGCGCCCGGCGGCUCGAGCCCGGGUAAGUGUGAAUAGUCUGCAUGCCGCCGGGCGCCAUGCCUGCAGGUCGACUCUAGAAAACAUG,binding signal,PUM1 PUF domain R5-PRG,2.67 log2 enrichment (interaction score)
same,binding signal,PUM1 PUF domain R5-RRV,1.41 log2 enrichment (interaction score)
same,binding signal,PUM1 PUF domain R5-RHH,3.25 log2 enrichment (interaction score)
same,binding signal,PUM1 PUF domain R5-SAP,3.23 log2 enrichment (interaction score)
GGCUAGAACUAGUGGAUCCCCCGGCGCCCGGCGGCUCGAGCCCGGGUAAGUGUAAAUCGUCUGCAUGCCGCCGGGCGCCAUGCCUGCAGGUCGACUCUAGAAAACAUG,binding signal,PUM1 PUF domain R1-RSV,3.6 log2 enrichment (interaction score)
same,binding signal,PUM1 PUF domain R1-KLM,3.89 log2 enrichment (interaction score)
GGCUAGAACUAGUGGAUCCCCCGGCGCCCGGCGGCUCGAGCCCGGGUAAGUGUAAGUAGUCUGCAUGCCGCCGGGCGCCAUGCCUGCAGGUCGACUCUAGAAAACAUG,binding signal,PUM1 PUF domain R3-VWF,2.09 log2 enrichment (interaction score)
GGCUAGAACUAGUGGAUCCCCCGGCGCCCGGCGGCUCGAGCCCGGGUAAGUGUCAAUAGUCUGCAUGCCGCCGGGCGCCAUGCCUGCAGGUCGACUCUAGAAAACAUG,binding signal,PUM1 PUF domain R5-KPL,4.18 log2 enrichment (interaction score)
same,binding signal,PUM1 PUF domain R5-KSL,3.79 log2 enrichment (interaction score)
same,binding signal,PUM1 PUF domain R5-PRG,1.67 log2 enrichment (interaction score)
same,binding signal,PUM1 PUF domain R5-RRV,4.84 log2 enrichment (interaction score)
GGCUAGAACUAGUGGAUCCCCCGGCGCCCGGCGGCUCGAGCCCGGGUAAGUGUACAUAGUCUGCAUGCCGCCGGGCGCCAUGCCUGCAGGUCGACUCUAGAAAACAUG,binding signal,PUM1 PUF domain R4-CFP,2.19 log2 enrichment (interaction score)
GGCUAGAACUAGUGGAUCCCCCGGCGCCCGGCGGCUCGAGCCCGGGUAAGUGUAUAUAGUCUGCAUGCCGCCGGGCGCCAUGCCUGCAGGUCGACUCUAGAAAACAUG,binding signal,PUM1 PUF domain R4-CFP,6.56 log2 enrichment (interaction score)
same,binding signal,PUM1 PUF domain R4-LNA,2.84 log2 enrichment (interaction score)
GGCUAGAACUAGUGGAUCCCCCGGCGCCCGGCGGCUCGAGCCCGGGUAAGUGUAAAUAGUCUGCAUGCCGCCGGGCGCCAUGCCUGCAGGUCGACUCUAGAAAACAUG,binding signal,PUM1 PUF domain R3-VHW,3.99 log2 enrichment (interaction score)
same,binding signal,PUM1 PUF domain R3-VWF,5.2 log2 enrichment (interaction score)
same,binding signal,PUM1 PUF domain R5-KSL,0.96 log2 enrichment (interaction score)
same,binding signal,PUM1 PUF domain R4-CFP,5.06 log2 enrichment (interaction score)
same,binding signal,PUM1 PUF domain R8-LYA,1.25 log2 enrichment (interaction score)
same,binding signal,PUM1 PUF domain R6-HRK,2.98 log2 enrichment (interaction score)
same,binding signal,PUM1 PUF domain R6-FWL,5.31 log2 enrichment (interaction score)
same,binding signal,PUM1 PUF domain R3-CRH,3.86 log2 enrichment (interaction score)
same,binding signal,PUM1 PUF domain R5-PRG,3.3 log2 enrichment (interaction score)
same,binding signal,PUM1 PUF domain R5-RRV,2.01 log2 enrichment (interaction score)
GGCUAGAACUAGUGGAUCCCCCGGCGCCCGGCGGCUCGAGCCCGGGUAAGUGUAAAUGGUCUGCAUGCCGCCGGGCGCCAUGCCUGCAGGUCGACUCUAGAAAACAUG,binding signal,PUM1 PUF domain R1-KLM,0.59 log2 enrichment (interaction score)
GGCUAGAACUAGUGGAUCCCCCGGCGCCCGGCGGCUCGAGCCCGGGUAAGUUUAAAUAGUCUGCAUGCCGCCGGGCGCCAUGCCUGCAGGUCGACUCUAGAAAACAUG,binding signal,PUM1 PUF domain R7-GRR,5.06 log2 enrichment (interaction score)
same,binding signal,PUM1 PUF domain R7-GSK,4.61 log2 enrichment (interaction score)
GGCUAGAACUAGUGGAUCCCCCGGCGCCCGGCGGCUCGAGCCCGGGUAAGUGAAAAUAGUCUGCAUGCCGCCGGGCGCCAUGCCUGCAGGUCGACUCUAGAAAACAUG,binding signal,PUM1 PUF domain R6-FWL,5.88 log2 enrichment (interaction score)
